Laboratory results reported in PubChem BioAssay (NCI).
Compounds without any hit were thinned out: in the full panel of roughly 83,000, 20% have a hit.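 Activity criterion: percent growth below 10, measured after cells in 96-well plates were exposed to a single compound concentration for 48 hours.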 A number with no mark means an inactive call. Active and inactive are the calls of the source.

Each compound was assayed on HL-60(TB) leukemia (assay: NCI-60 one-dose screen, 48 h (100 = growth as untreated, 0 = no growth, -100 = all killed)). Settings: 10 µM unless noted.
With Cc1ccn2c(-c3csc(Nc4cccc(O)c4)n3)c(C)nc2c1 the growth was -19.4% (active).
With CCOC(=O)[C@@H]1CSC(CC)=C(C(=O)O)N1 the growth was -17.3% (active).
With Cc1nc2sc(C(=O)Nc3cccc4ccccc34)c(N)c2cc1C(C)O (stereo not drawn) the growth was -24.1% (active).
With COC(=O)c1ccc(=O)oc1 the growth was 96.2%.
In the case of COc1ccccc1-c1ccc2nc(NC(=O)Nc3cc(C(F)(F)F)cc(C(F)(F)F)c3)sc2c1, the growth was -34.5% (active).
Work on O=C1c2cc([N+](=O)[O-])ccc2-c2cc(Cl)c(NC(=O)C(F)(F)F)cc21 yielded a growth of 75.6%.
CCN(CCCNC(=O)Cc1cc(=O)oc2cc(N(C)C)ccc12)CCNc1ccnc2cc(Cl)ccc12 gave a growth of 76.6%.
Compound CCCn1cnc2c1c(=O)n(CCCCC(C)=O)c(=O)n2C has a growth of 91.4%.
C=CC(=O)Nc1ccc(Oc2nccc(Nc3nnc(-c4ccc(C)cc4)s3)n2)cc1 showed a growth of 41.6%.
For S=C1CCCCCN1, the growth was 107%.
Cc1cc(C)nc(SC2=C(Nc3cccc(Cl)c3)C(=O)N(Cc3ccccc3)C2=O)n1 showed a growth of 18.1% [30 µM].
Work on Cc1nn(-c2ccccc2)c(/N=C/N(C)C)c1/C=C/C(=O)c1ccc(Cl)cc1 yielded a growth of 76.3%.
Compound COc1cc2ncnc(Nc3ccc(S(=O)(=O)Nc4nccs4)cc3)c2cc1OCCCN1CCOCC1 has a growth of 112%.
O=C(N/N=C/c1ccc(OC(F)F)c(OC2CCCC2)c1)c1cnn2c1NC(c1ccccc1)C2 (stereo not drawn) gave a growth of 100%.
CCCCCCCC/C=C\CCCCCCCCOc1ccccc1CC(=O)NCC[N+]1(C)CCOCC1 showed a growth of 67.2%.
Compound O=C(NNC(=O)N1c2ccccc2C=Cc2ccccc21)c1ccc2ccccc2c1 has a growth of 90%.
With COc1ccc2[nH]c(C(=O)N3CCN(C(=O)OCc4ccc5c(Cl)cc(Cl)c(O)c5n4)CC3)cc2c1 the growth was -45% (active).
With CCC1(C(C)C)NC(=O)NC1=O (stereo not drawn) the growth was 100%.
CCn1cc(C(=O)O)c(=O)c2cc(F)c(N3CCN(CC(=O)Nc4ccccc4)C(C)C3)c(F)c21 (stereo not drawn) gave a growth of 104%.
C[C@]12CC[C@@H]3c4ccc(O)cc4CC[C@H]3[C@@H]1CC[C@@H]2NS(=O)(=O)c1cccc(Br)c1 was tested, and the growth was 35.2%.
COC(=O)C(C)Oc1ccc(OC#N)cc1 (stereo not drawn) gave a growth of 46.1%.
OC(c1ccccc1)(c1ccccc1)c1ccccc1-c1ccccc1 showed a growth of 82%.
COc1cc(/C=C/C(=O)c2ccc(Nc3nc(Nc4ccccc4)nc(Nc4ccc(Cl)cc4)n3)cc2)cc(OC)c1OC gave a growth of 64.5%.
